# Sm TGR inh = S. mansoni TGR enzyme inhibition; Q962Y6; Potency, µM (doses to about 114 µM), inactives show top-dose activity change, negative = inhibition, hits mostly inhibitors; purified TGR, DTNB reduction, TNB absorbance 405 nm; AID 485364; 360,000 tested, 3% active; note: potency is the fitted concentration of half-maximal effect; % is set by controls: 0 for no effect and ±100 for the full control effect; nearly all actives have a fitted effect of over 60% in size
#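 Kinetic colorimetric format: TGR-catalysed, NADPH-driven DTNB reduction monitored via TNB absorbance. Enzyme dispensed at 20 nM; compound exposure 15 min at room temperature before reaction start.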
# TbPYK inhibitor = T. brucei pyruvate kinase inhibition; TbPYK enzyme, Kinase-Glo Plus ATP luminescence, 45 min; Q57TT1; 410,000 tested, 0.12% active; AID 624173; Potency, µM (top dose mostly 76.8 µM), for the others: top-dose activity, negative = inhibition, usual class: inhibitors; note: potency is the fitted concentration of half-maximal effect; % is set by controls: 0 for no effect and ±100 for the full control effect; nearly all actives have a fitted effect of over 50% in size
#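 Readout: single end-point luminescence (Kinase-Glo Plus, 10 min). Reaction conditions were TbPYK/substrate plus 130 uM ADP, 45 min at RT, pH 7.2 TEA buffer. No-enzyme wells served as controls, and data were normalized before concentration-response fitting.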
# SARS PLpro yeast-1 = blocks SARS-CoV papain-like protease in a yeast assay; S. cerevisiae expressing SARS-CoV PLpro, growth rescue; Potency, µM (doses to about 32.9 µM), inactives show at the highest dose activity, positive = growth rescue, hits mostly activators; 330,000 tested, 0.19% active; calls by dose curve; note: potency is the fitted concentration of half-maximal effect; 0% is about no effect; nearly all actives have a fitted effect of over 55% in size
# AmpC inh no detg = blocks E. coli AmpC beta-lactamase in detergent-free assay; 330,000 tested, 0.52% active; P00811; AmpC nitrocefin hydrolysis, absorbance 480 nm, 0.0001% Triton; Potency, µM (titrated, usually from 57.1 µM), without a hit: at the highest dose activity change, negative = inhibition, most hits filed as inhibitors;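 note: potency is the fitted concentration of half-maximal effect; plate controls were no compound for no effect and no enzyme for full effect; nearly all actives have a fitted effect of over 20% in size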
# Target sequence (P00811 whole entry, looked up): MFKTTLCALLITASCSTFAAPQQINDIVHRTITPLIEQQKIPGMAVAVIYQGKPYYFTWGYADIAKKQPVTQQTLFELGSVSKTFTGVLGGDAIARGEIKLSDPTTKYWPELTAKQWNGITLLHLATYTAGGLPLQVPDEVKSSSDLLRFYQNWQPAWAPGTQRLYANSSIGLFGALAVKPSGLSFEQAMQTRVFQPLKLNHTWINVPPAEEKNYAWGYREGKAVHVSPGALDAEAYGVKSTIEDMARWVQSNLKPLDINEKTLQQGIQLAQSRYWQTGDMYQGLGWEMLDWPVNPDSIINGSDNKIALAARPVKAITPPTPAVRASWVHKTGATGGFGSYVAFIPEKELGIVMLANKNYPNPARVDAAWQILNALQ
#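 20 mM phosphate pH 7.0 + 0.01% (detergent screen) or 0.0001% Triton X-100; 5.3 nM AmpC reagent; cpd preinc 15 min RT; nitrocefin (800 uM stock) to start; A480 q20 s × 4 min; Activity was normalised to no-enzyme and no-compound control wells.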
# AmpC detergent = inhibitors of E. coli AmpC beta-lactamase with detergent. AmpC hydrolysis of nitrocefin, absorbance 480 nm, 0.01% Triton. Potency, µM (highest dose often 114 µM), inactives show at the top dose activity change, negative = inhibition, hits mostly inhibitors. P00811. AID 485294. 370,000 tested, 0.041% active;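 note: potency is the fitted concentration of half-maximal effect; 0% = no-compound wells and -100% = no-enzyme wells; nearly all actives have a fitted effect of over 25% in size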
#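 20 mM phosphate pH 7.0 + 0.01% (detergent screen) or 0.0001% Triton X-100; 5.3 nM AmpC reagent; cpd preinc 15 min RT; nitrocefin (800 uM stock) to start; A480 q20 s × 4 min; Activity was normalised to no-enzyme and no-compound control wells.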
# RE007 growth inh = less growth of the S. pombe RE007 Vpr strain; S. pombe RE007 Vpr strain, BacTiter-Glo ATP luminescence, 24 h; 360,000 tested, 0.21% active; Potency, µM (top dose mostly 92.2 µM), without a hit: top-dose activity change, negative = less growth, actives largely listed as inhibitors; active = well fitted falling curve with a large enough effect; inconclusive = small, poorly fitted or top-dose-only effect; inactive = no such curve, though single readings can be large or run the other way; note: potency is the fitted concentration of half-maximal effect; % is set by controls: 0 for no effect and ±100 for the full control effect; nearly all actives have a fitted effect of over 50% in size
#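 Fission yeast RE007 carrying one integrated HIV-1 vpr copy, seeded at OD 0.01 in PMG+AL medium with 23 nL pinned compound. Grown 24 h at 30 degrees; viability read by BacTiter-Glo luminescence after 5 min.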
# SARS PLpro yeast-2 = Rescues yeast growth by inhibiting SARS-CoV PLpro; shares compounds with SARS PLpro yeast-1; yeast expressing SARS-CoV PLpro, growth phenotype rescue; calls only; 1,000 tested, 19% active; AID 652038; call rule not given here
# The depositor's hits bear a star; i = inactive; ? = inconclusive; . = no result shown; + = active, no number; [ ] = another dose, or the depositor's remark. The list is not random: actives were taken first. Their share in the collection is about 3.3%. Unless noted, calls come from the whole dose curve; as a rule, active = well fitted curve in the direction sought with a large enough effect; inconclusive = small, poorly fitted or top-dose-only effect, or another doubt; inactive = no such curve, though single readings can be large; an effect the other way counts as inactive or inconclusive.
SMILES,Sm TGR inh,TbPYK inhibitor,SARS PLpro yeast-1,AmpC inh no detg,AmpC detergent,RE007 growth inh,SARS PLpro yeast-2
O=C(CCNS(=O)(=O)c1cccs1)Nc1ccccc1F,-20%,1%,?,-23%,1%,0%,i
CC(=O)Nc1cccc(C(=O)OCc2ccc(C(=O)Oc3ccc(Cl)cc3)cc2)c1,1%,4%,?,2%,2%,4%,i
O=C1c2cccc3cccc(c23)C(=O)N1OS(=O)(=O)c1ccc(Cl)cc1,-14%,-5%,-14%,-27%,-12%,-20%,.
O=c1[nH]c(=S)[nH]c(O)c1/C=C1/C=c2ccccc2=N1,?,-19%,3%,-6%,?,-20%,.
COC(=O)c1c(NC(=O)CSc2nc3ccccc3c(=O)n2Cc2ccco2)sc(C)c1C,-2%,0%,?,-31%,-6%,46%,+
CCCc1cc(=O)oc2cc(C)c3c(C(C)(C)C)coc3c12,1%,-7%,.,.,10%,.,.
COc1ccc(/C=C2\CN(Cc3ccccc3)C/C(=C\c3ccc(OC)cc3)C2=O)cc1,8%,-12%,20µM*,-14%,-5%,-2%,i
CCCCCCC1CC(CSC(=N)N)OC1=O (stereo not drawn),-9%,-12%,-2%,-15%,0%,18%,.
COc1cccc(N2CCN(C(=O)C3Cc4ccccc4N3C(C)=O)CC2)c1 (stereo not drawn),-6%,-5%,.,.,-13%,.,.
CC(=O)N1c2ccc(S(=O)(=O)Nc3ccc(Cl)cc3C)cc2CC1C (stereo not drawn),2%,-2%,.,.,3%,.,.
Cc1ccc(O)c(N=NC2=C(O)CC(C)(C)CC2=O)c1,-19%,9%,18µM*,-16%,0%,-5%,+
COc1ccccc1NC(=O)C(Cc1ccccc1)NS(=O)(=O)c1ccc2c(c1)CCN2C(C)=O (stereo not drawn),-4%,-1%,.,.,2%,.,.
COc1cc(/C=C2/C(=O)CNC2=O)ccc1O,-2%,?,-2%,-17%,-3%,-4%,.
C=CCc1cccc(/C=N/NC(=O)C(C)Nc2ccc(C)cc2)c1O (stereo not drawn),0%,-10%,?,-57%,-3%,.,i
CCCCCC(=O)N/N=C(\C)c1ccc(N2CCCCC2)cc1,-2%,3%,14µM*,8%,-3%,-11%,i
Cc1ccccc1NC(=O)c1cc(-c2ccco2)nc2ccccc12,.,0%,.,.,.,1%,.
Cc1ccc2nc(Nc3nc(CSc4nnnn4-c4ccccc4)cc(=O)[nH]3)nc(C)c2c1,-4%,.,?,-8%,0%,10%[3.69 µM],i
COc1ccc(N(C(C)C(=O)NN=C2CCCC2)S(C)(=O)=O)cc1 (stereo not drawn),7%,3%,11µM*,-5%,2%,9%,i
COc1ccc(/C=N/NC(N)=S)cc1OC(=O)c1ccccc1,-4%,-4%,11µM*,-51%,-7%,0%,i
CCCCN(C)CCCNC(=O)C1CCN(c2nc3ccc(CC)cc3s2)CC1,-4%,3%,.,.,7%,.,.
C/C(=N\NC(=S)NC1CCCCC1)c1ccccc1,3%,-7%,7.9µM*,0%,11%,3%,+
O=C(N/N=C/c1c(O)ccc2ccccc12)c1ccc[n+](CCO)c1,1%,2%,0.89µM*,-3%,3%,-13%,i
COc1ccc(NC(=O)CN2CCOCC2)cc1S(=O)(=O)N1CCCCC1,3%,2%,?,-5%,8%,1%,i
COc1ccc(CCNC(=O)Cn2nc([N+](=O)[O-])c(Br)c2C)cc1OC,3%,0%,?,-7%,7%,-2%,i
O=C1/C(=C\c2ccco2)SC(=S)N1c1ccc(O)cc1,?,-1%,.,?,-14%,?,i
SMILES,Sm TGR inh,TbPYK inhibitor,SARS PLpro yeast-1,AmpC inh no detg,AmpC detergent,RE007 growth inh,SARS PLpro yeast-2
O=C(CSc1nnc(Cn2c(=O)sc3ccccc32)n1-c1ccccc1)N1CCCC1,-15%,-8%,?,-18%,?,-4%,i
COc1ccc(Cn2c(O)c(/C=N/NC(=O)c3ccccc3O)c(=O)[nH]c2=O)cc1,?,1%,10µM*,-53%,-6%,-8%,i
CSCc1ccc(C(=O)N2CCCC(Nc3ccc(F)cc3)C2)o1 (stereo not drawn),-32%,3%,-9%,35%,13%,-3%,.
CC1(C)C[C@@H]2C[C@@](C)(CN2C(=O)c2ccccc2)C1,1%,1%,-2%,116%,-11%,0%,.
CCCC(=O)NC(c1ccccc1Cl)c1ccc2cccnc2c1O (stereo not drawn),-1%,-2%,2.2µM*,-26%,-4%,-8%,+
CCNc1ccccc(-c2ccc3ccccc3n2)c1=O,-36%,1%,11µM*,-23%,-5%,-22%,i
O=P(N1CCCCC1)(N1CCCCC1)C(Cl)(Cl)Cl,0%,.,?,18%,2%,13%[3.69 µM],i
CCOC(=O)c1nn(-c2ccc(Cl)cc2)c2nc(Nc3ccccc3)cc(=O)n12,1%,-1%,?,29%,-2%,7%,i
CC(C)CN1CN(Cc2ccccc2)CNC1=S,2%,1%,13µM*,-18%,-4%,-6%,+
C=CCn1c(O)c(N=NC(=S)Nc2cccc(C)c2)c2ccccc21,8%,1%,?,10%,?,4%,+
Cc1ncc(C23CC4CC(CC(C4)C2)C3)[nH]1,-9%,-5%,13µM*,-19%,-15%,-12%,i
O=C1CC(N2CCSCC2)C(=O)N1c1ccccc1 (stereo not drawn),.,1%,-5%,-10%,8%,?,.
COc1ccccc1C(=O)NCC(=O)OC(C)C(=O)NC(=O)NC1CCCCC1 (stereo not drawn),-9%,0%,?,19%,1%,-11%,i
COc1ccccc1CN1CCN(C2CCN(C(=O)Nc3ccccc3)CC2)C(=O)C1=O,2%,1%,.,.,12%,.,.
Cc1cc(/C=C2/NC(=O)N(Cc3ccccc3F)C2=O)c(C)n1C(C)C,-33%,-7%,?,-37%,-3%,-24%,i
CC(C)(C)c1nnc(N/N=C/c2cc(Br)ccc2O)n(N)c1=O,0%,-2%,.,-32%,7%,?,i
COc1ccc(S(=O)(=O)NCCN2CCOCC2)c2ccccc12,1%,-8%,20µM*,-7%,-11%,-11%,i

# Screening data (PubChem)
